Results filed as inconclusive are left out. Active and inactive are the calls of the source. Calls come from the whole dose curve; as a rule, active = well fitted cell-killing curve with a large enough effect; inconclusive = small, poorly fitted or top-dose-only effect, or effect the other way; inactive = flat fitted curve, though single readings scatter.
Columns and labels:
Experiment in all cases: Primary qHTS to identify gynecologic anti-cancer compounds using libraries of approved drugs and bioactive compounds (AID 1345084); note: nearly all actives have a fitted effect of over 55% in size
Hek293T = details: Gynecologic cancer cell panel viability, ATPlite luminescence, 48 h, control line for the selectivity index; series mostly up to 57.5 µM
In short: (§1)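 48 h compound exposure at 37 C, 5% CO2; five-point qHTS. ATPlite luminescence readout of cell ATP.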

JEG-3 = details: Gynecologic cancer cell panel viability, ATPlite luminescence, 48 h; series mostly up to 57.5 µM
In short: as §1

OV90 = details: Gynecologic cancer cell panel viability, ATPlite luminescence, 48 h; series mostly up to 57.5 µM
In short: as §1

PA-1 = details: Gynecologic cancer cell panel viability, ATPlite luminescence, 48 h; series mostly up to 57.5 µM
In short: as §1

SKOV3 = details: Gynecologic cancer cell panel viability, ATPlite luminescence, 48 h; series mostly up to 57.5 µM
In short: as §1

Tov-21-G = details: Gynecologic cancer cell panel viability, ATPlite luminescence, 48 h; series mostly up to 57.5 µM
In short: as §1

Tov112D = details: Gynecologic cancer cell panel viability, ATPlite luminescence, 48 h; series mostly up to 57.5 µM
In short: as §1

Measured: Potency

CN[C@@H]1[C@@H](O)[C@@H](O[C@@H]2[C@@H](O)[C@H](O[C@H]3O[C@H](CN)[C@@H](O)[C@H](O)[C@H]3O)[C@@H](N)C[C@H]2NC(=O)[C@@H](O)CN)OC[C@]1(C)O
inactive: all assays above

COC12CC3C(C(C)C1=CC(=O)O2)C(O)C(OC(C)=O)C1C(C)(C)C(OC(C)=O)CCC31C (stereo unspecified)
inactive: all assays above

O=C(O)c1ccc(CCCc2ccc(OCCc3ccc(F)cc3)cc2)o1
inactive: all assays above

CC(=O)O[C@H]1[C@H](C)[C@@H](O)[C@H]2[C@@H]1C=C(C(=O)O)[C@H]1C[C@@H]3[C@H]([C@H]21)[C@H]1C(=O)O[C@@H]2CC[C@@]3(C)O[C@]1(O)[C@@H]2C
inactive: all assays above

CC(O)(CC(=O)O)CC(=O)O[C@@H]1[C@@H](O)[C@H](OCCc2ccccc2)O[C@H](CO)[C@H]1O (stereo partly specified)
inactive: all assays above

CC(/C=C/C1(O)C(C)(C)CC(O)CC1(C)O)OC1OC(CO)C(O)C(O)C1O (stereo unspecified)
inactive: all assays above

CC(=O)O[C@H]1C[C@@H]2[C@]3(CC[C@]4(C)[C@@H](C5(C)CCC(C(C)(C)O)O5)[C@@H](O)C[C@@]24C)C[C@@]32CC[C@H](O[C@@H]3OC[C@@H](O)[C@H](O)[C@H]3O)C(C)(C)[C@H]12 (stereo partly specified)
inactive: all assays above

CC1=C2C(=O)O[C@@H](c3ccoc3)[C@]2(C)CCC1
inactive: all assays above

C[C@@H]1C(=O)O[C@H]2CC34[C@H]5C[C@@H](C(C)(C)C)C36[C@@H](OC(=O)[C@@H]6O)OC4(C(=O)O5)[C@]21O (stereo partly specified)
inactive: all assays above

O=C(OCC12OC1C=CC(OC(=O)c1ccccc1)C2O)c1ccccc1 (stereo unspecified)
inactive: all assays above

CC1(C)C(=O)N2c3ccccc3[C@]3(CC(n4cnc5ccccc5c4=O)C(=O)O3)[C@H]2N1O (stereo partly specified)
inactive: all assays above

CC1=CC(=O)OC(C)(CC(C)(O)C(=O)O)C1 (stereo unspecified)
inactive: all assays above

CC1(C(=O)O)CCCC2(C)C1CCC13CC(CCC21)C1(CO)OC31 (stereo unspecified)
inactive: all assays above

COC(=O)[C@H](CC1C=NC=N1)NCC12CC3CC(CC(C3)C1)C2 (stereo partly specified)
inactive: all assays above

CC1=CC2(O)/C=C/C(C)(O)CC(O)/C=C/C(=O)OC23C(=O)NC(CC(C)C)C3C1C (stereo unspecified)
inactive: all assays above

O=C(CCCCc1ccc2ccccc2c1)C(F)(F)F
inactive: all assays above

OC[C@H]1O[C@@H](Oc2ccc3c(c2)OC[C@H]2c4cc5c(cc4O[C@@H]32)OCO5)[C@H](O)[C@@H](O)[C@@H]1O
inactive: all assays above

COc1ccc2c(c1)O[C@H](O[C@@H]1O[C@H](CO)[C@@H](O)[C@H](O)[C@H]1O)C(=O)N2
inactive: all assays above
